Laboratory results reported in PubChem BioAssay (NCATS).
Inconclusive results are not listed. Activity calls are given as the source filed them. Unless noted, calls come from the whole dose curve; as a rule, active = well fitted curve in the direction sought with a large enough effect; inconclusive = small, poorly fitted or top-dose-only effect, or another doubt; inactive = no such curve, though single readings can be large; an effect the other way counts as inactive or inconclusive.

Tests used:
[1] = target: D(1A) dopamine receptor (Homo sapiens) (UniProt P21728); assay: HTS Assay for Allosteric Agonists of the Human D1 Dopamine Receptor: Primary Screen for Agonists (AID 488981); note: 0% is about no effect
Method in brief: (§1)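 Tetracycline-induced HEK293 Trex D1 cells with forced coupling to calcium, loaded with no-wash calcium dye; kinetic fluorescence read 180 s after compound addition for agonism, then a further 180 s after an EC20 dopamine challenge for potentiation.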

[2] = target: D(1A) dopamine receptor (Homo sapiens) (UniProt P21728); assay: HTS Assay for Allosteric Agonists of the Human D1 Dopamine Receptor: Primary Screen for Potentiators (AID 488982); note: 0% is about no effect
Method in brief: as §1

[3] = target: D(1A) dopamine receptor (Homo sapiens) (UniProt P21728); assay: HTS Assay for Allosteric Agonists of the Human D1 Dopamine Receptor: Primary Screen for Antagonists (AID 488983);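 note: calcium flux response to an EC80 dopamine challenge measured with no-wash dye; % is set by controls: 0 for no effect and ±100 for the full control effect; nearly all actives have a fitted effect of over 65% in size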
Method in brief: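 Tetracycline-induced HEK293 T-REx cells expressing force-coupled D1 were plated overnight at 30 C, dye-loaded for calcium, and read kinetically. Compounds were pinned in, then an EC80 dopamine challenge followed after 180 s to reveal antagonism.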

[4] = Validation screen for small molecules that induce genotoxicity in human embryonic kidney (HEK293T) cells expressing luciferase-tagged ELG1 (AID 493106); note: 0% is about no effect
Method in brief: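 HEK293T cells expressing luciferase-tagged ELG1 were exposed to compound or DMSO vehicle for 16 hr at 37 °C, 5% CO2. Genotoxic stress raises ELG1 levels, so increased luciferase signal after ONE-Glo addition and 30 min at room temperature marks hits.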

[5] = target: ATPase family AAA domain-containing protein 5 (Homo sapiens) (UniProt Q96QE3); assay: Validation screen for small molecules that inhibit ELG1-dependent DNA repair in human embryonic kidney (HEK293T) cells expressing luciferase-tagged ELG1 (AID 493107);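 note: cells co-treated with the DNA-damaging agent 5-fluorouridine alongside compound; series mostly up to about 46 µM; % is set by controls: 0 for no effect and ±100 for the full control effect; inhibitors lower the ELG1-luciferase luminescence signal; nearly all actives have a fitted effect of over 70% in size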
Method in brief: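 HEK293T cells expressing luciferase-tagged ELG1 were co-treated with 5-fluorouridine and compound or DMSO for 16 hr at 37 °C, 5% CO2. Luciferase activity was then read with ONE-Glo after 30 min at room temperature; suppressed signal indicates blocked ELG1 function.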

[6] = target: Thyrotropin-releasing hormone receptor (Homo sapiens) (UniProt P34981); assay: qHTS for Small Molecule Agonists and Allosteric Enhancers of Human TRH Receptor: Validation Screen for Agonists (AID 493127;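 active = calcium activation more than 3 SD above the typical response in the agonist read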;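 note: intracellular calcium rise by fluo-8 fluorescence before TRH EC20 addition; 0% is about no effect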); conditions: TRH receptor agonist cell assay; at 2 µM; stronger effect = higher value
Method in brief: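 TRHR-expressing cells were plated overnight in serum-containing medium, then loaded with fluo-8 calcium dye at room temperature for 30 min–1.5 h. After a 10 s baseline, compound was pin-transferred and calcium fluorescence (ex 480/em 530) read kinetically for agonist response.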

[7] = Nrf2 qHTS screen for inhibitors: Validation (AID 493153; active = well fitted inhibition curve with a large enough effect in the main read-out, with a control signal flat, not every such curve was filed as active); conditions: viability change: measured here: cytotoxicity max response
Method in brief: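 A549 cells carrying an ARE-driven firefly luciferase reporter, in 5% FBS OPTI-MEM, were treated with compounds in concentration-response for 18-24 h at 37°C. Viability was read by CellTiter-Fluor fluorescence, then Nrf2 activity by luciferase luminescence.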

[8] = qHTS for Inhibitors of Cell Surface uPA Generation: Validation Assay (AID 493164);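 note: RAW 264.7 macrophage cells exposed to compound for 18 h; 0% is about no effect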
Method in brief: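 RAW 264.7, 4000 cells/well, o/n plating; cpd 7-pt 1:5 dilution 2.45 nM–38.3 uM final; 18 h, 37 C/5% CO2; ATP-Lite, 5 s luminescence exposure.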

[9] = target: Galactokinase (Homo sapiens) (UniProt P51570); assay: qHTS Validation Assay for Inhibitors of Human Galactokinase (GALK) (AID 493189); note: 0% is about no effect
Method in brief: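 5 nM GALK / 100 uM galactose / 35 uM ATP, 20 mM HEPES pH8.0, 5 mM MgCl2, 60 mM NaCl, 1 mM DTT, 0.01% BSA (final). RT 1 h; Kinase-Glo Plus luminescence.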

[10] = target: Phosphoglycerate kinase, glycosomal (Trypanosoma brucei brucei) (UniProt P07378); assay: qHTS Validation Assay to Find Inhibitors of Phosphoglycerate Kinase (AID 504547);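 note: control wells lack PGK and mark full inhibition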
Method in brief: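 PGK activity was coupled to GAPDH (100nM final), which generates the unstable substrate 1,3-bisphosphoglycerate in-well. Reactions ran 60 minutes at room temperature in 100mM TEA pH 7.6, 5mM MgCl2, 0.01% Tween-20, then Kinase-Glo Plus luminescence was read.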

[11] = target: phosphoglycerate mutase (Leishmania major) (UniProt Q4Q090); assay: qHTS Validation Assay to Find Inhibitors of Phosphoglycerate Mutase (AID 504548); note: series mostly up to about 58 µM; % is set by controls: 0 for no effect and ±100 for the full control effect
Method in brief: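 Lm PGAM at 1.25 nM final with substrate in 100 mM TEA pH 7.6, 5 mM MgCl2, 0.01% Tween-20; 45 min at room temperature. Kinase-GloPlus added, 10 min, end-point luminescence read.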

[12] = qHTS for Inhibitors of ATXN expression: Validation (AID 588378); note: series mostly up to about 57 µM; % is set by controls: 0 for no effect and ±100 for the full control effect; nearly all actives have a fitted effect of over 75% in size
Method in brief: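 Compounds were pinned onto attached HEK293 cells carrying an ATXN2-firefly luciferase construct and incubated 24 hrs at 37 degrees C. Each well then received a fluorescent viability reagent followed by luciferase substrate for end-point luminescence.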

[13] = target: DNA dC->dU-editing enzyme APOBEC-3G (Homo sapiens) (UniProt Q9HC16); assay: qHTS for inhibitors of Vif-A3G interactions: Validation (AID 588379); note: 0% is about no effect
Method in brief: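 HeLa cells stably expressing Vif and A3G-eYFP, 700 cells/well, incubated overnight at 37 deg C, then exposed to compound overnight at 37 deg C. Inhibition of Vif-mediated degradation read as increased yellow fluorescence (Ex 488/Em 500-530) by laser-scanning cytometry.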

[14] = target: Voltage-gated inwardly rectifying potassium channel KCNH2 (Homo sapiens) (UniProt Q12809); assay: qHTS Assay for Small Molecule Inhibitors of the Human hERG Channel Activity (AID 588834);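 note: top concentration of the series differs between compounds; % is set by controls: 0 for no effect and ±100 for the full control effect; lower thallium flux fluorescence means stronger hERG block; nearly all actives have a fitted effect of over 50% in size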
Method in brief: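 hERG-BacMam U2OS, 2000 cells/well; 0.7X FluxOR loading 1 hr RT dark; cpd ~10 min 37 °C; stim buffer; FDSS fluorescence 2 min @ 1 s; AC50 Hill fit.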

[15] = target: Glutaminase kidney isoform, mitochondrial (Homo sapiens) (UniProt O94925); assay: qHTS for Inhibitors of Glutaminase (GLS): LOPAC Validation (AID 624146); note: potency is the fitted concentration of half-maximal effect; nearly all actives have a fitted effect of over 60% in size
Method in brief: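 Assay buffer: 45 mM KH2PO4 pH 8.2, 0.02% Tween-20. hKGA acts on L-glutamine (1 mM solution added); product glutamate is reported by an oxidase/peroxidase Amplex Red coupling, with fluorescence taken at baseline and 30 min.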

[16] = qHTS of Trypanosoma Brucei Inhibitors: LOPAC Validation (AID 624147); note: 0% is about no effect
Method in brief: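 Luminescent Kinase-Glo Plus end-point after 45 min room-temperature reaction of T. brucei pyruvate kinase started with 130 uM ADP (final). Buffer TEA 50 mM pH 7.2 with KCl, MgCl2, BSA, Tween-20; titration-based qHTS with fitted concentration-effect curves.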

[17] = target: Glucagon-like peptide 1 receptor (Homo sapiens) (UniProt P43220); assay: qHTS of GLP-1 Receptor Agonists: LOPAC Validation (AID 624148);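 note: 0% is about no effect; higher luminescence signal means agonism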
Method in brief: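 HEK293 cells stably co-expressing GLP-1R and a cAMP-responsive luciferase reporter, plated 12 hours before compound, then incubated 4-6 hr at 37 deg C. Luminescence read 12 min after detection reagent.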

[18] = qHTS of Nrf2 Activators: LOPAC Validation (AID 624149); note: 0% is about no effect
Method in brief: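 AREc32 cells carrying an ARE-driven firefly luciferase were grown overnight in OPTI-MEM with 5% FBS, then exposed to compounds for 24 hr at 37 deg C. Luciferase signal was read after 30 min with Steady-Glo at RT.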

[19] = HTS Assay for Allosteric Antagonists of the Human D2 Dopamine Receptor: Hit Validation in HTRF (AID 624455);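 note: stable D1 dopamine receptor cell line scored for blocking the D1 response; % is set by controls: 0 for no effect and ±100 for the full control effect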
Method in brief: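 Hits were examined in an HTRF assay using cells stably expressing the D1 dopamine receptor, scoring inhibition of the D1-mediated response. The preceding primary screen tracked calcium flux after an EC80 dopamine addition in force-coupled, inducible Hek293 Trex D2 cells.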

[20] = target: Arylsulfatase A (Homo sapiens) (UniProt P15289); assay: qHTS screen for enhancers of Arylsulfatase A (ASA1): LOPAC Validation Assay (AID 720538); note: 0% is about no effect
Method in brief: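 MLD patient fibroblasts (SV40, ASA-I179S), 1536-well; adhere 6 hrs; cpd 48h, 37 degree C, 5% CO2; pNCS 0.5mM final in lysis buffer, 14h RT; stop 1N NaOH final; fluor. Ex525/Em598.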

[21] = qHTS for compounds that reverse cellular toxicity of Amyloid beta (A-beta) peptide in yeast: LOPAC Validation Assay (AID 720559);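 note: plate controls were DMSO for no effect and equimolar ferric chloride plus clioquinol rescue for full effect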
Method in brief: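 Medium dispensed, compounds pinned, A-beta yeast suspension added; plates held at 30 C for 48 hr; absorbance measured at 600 nm to gauge growth; values scaled between DMSO and FeCl3/clioquinol (equimolar) controls.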

D(1A) dopamine receptor (Homo sapiens), sequence (P21728 whole entry, looked up): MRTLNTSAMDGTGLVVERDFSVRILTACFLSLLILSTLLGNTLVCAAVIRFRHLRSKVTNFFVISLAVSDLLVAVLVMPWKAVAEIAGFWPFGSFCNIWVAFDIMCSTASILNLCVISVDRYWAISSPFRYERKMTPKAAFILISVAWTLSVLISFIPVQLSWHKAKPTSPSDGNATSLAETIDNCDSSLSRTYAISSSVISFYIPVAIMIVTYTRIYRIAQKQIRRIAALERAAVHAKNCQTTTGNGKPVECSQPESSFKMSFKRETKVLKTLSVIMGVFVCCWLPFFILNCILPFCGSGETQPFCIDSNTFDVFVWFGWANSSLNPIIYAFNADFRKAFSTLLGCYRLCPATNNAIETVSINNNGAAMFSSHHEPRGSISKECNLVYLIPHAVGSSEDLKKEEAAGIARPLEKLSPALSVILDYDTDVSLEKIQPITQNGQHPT
Galactokinase (Homo sapiens), sequence (P51570 whole entry, looked up): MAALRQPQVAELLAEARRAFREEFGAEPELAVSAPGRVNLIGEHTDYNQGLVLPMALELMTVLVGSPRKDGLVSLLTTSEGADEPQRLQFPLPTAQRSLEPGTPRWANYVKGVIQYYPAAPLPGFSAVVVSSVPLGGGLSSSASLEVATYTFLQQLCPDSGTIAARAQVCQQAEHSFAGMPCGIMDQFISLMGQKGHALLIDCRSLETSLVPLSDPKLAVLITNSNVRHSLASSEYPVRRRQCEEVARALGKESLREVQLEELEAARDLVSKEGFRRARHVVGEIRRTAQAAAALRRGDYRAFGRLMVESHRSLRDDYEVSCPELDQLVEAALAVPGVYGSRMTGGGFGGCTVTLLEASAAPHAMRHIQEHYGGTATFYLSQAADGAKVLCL
DNA dC->dU-editing enzyme APOBEC-3G (Homo sapiens), sequence (Q9HC16 whole entry, looked up): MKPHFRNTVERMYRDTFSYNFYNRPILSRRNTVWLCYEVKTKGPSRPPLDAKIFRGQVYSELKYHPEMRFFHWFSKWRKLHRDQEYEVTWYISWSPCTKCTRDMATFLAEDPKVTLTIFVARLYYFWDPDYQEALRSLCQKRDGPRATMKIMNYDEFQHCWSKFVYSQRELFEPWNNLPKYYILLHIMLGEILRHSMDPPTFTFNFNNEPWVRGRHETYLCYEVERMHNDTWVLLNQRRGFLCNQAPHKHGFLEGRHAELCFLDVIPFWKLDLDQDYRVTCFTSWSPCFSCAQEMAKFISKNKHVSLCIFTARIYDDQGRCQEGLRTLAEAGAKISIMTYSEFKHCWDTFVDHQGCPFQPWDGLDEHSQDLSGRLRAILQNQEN
Voltage-gated inwardly rectifying potassium channel KCNH2 (Homo sapiens), sequence (Q12809 whole entry, looked up): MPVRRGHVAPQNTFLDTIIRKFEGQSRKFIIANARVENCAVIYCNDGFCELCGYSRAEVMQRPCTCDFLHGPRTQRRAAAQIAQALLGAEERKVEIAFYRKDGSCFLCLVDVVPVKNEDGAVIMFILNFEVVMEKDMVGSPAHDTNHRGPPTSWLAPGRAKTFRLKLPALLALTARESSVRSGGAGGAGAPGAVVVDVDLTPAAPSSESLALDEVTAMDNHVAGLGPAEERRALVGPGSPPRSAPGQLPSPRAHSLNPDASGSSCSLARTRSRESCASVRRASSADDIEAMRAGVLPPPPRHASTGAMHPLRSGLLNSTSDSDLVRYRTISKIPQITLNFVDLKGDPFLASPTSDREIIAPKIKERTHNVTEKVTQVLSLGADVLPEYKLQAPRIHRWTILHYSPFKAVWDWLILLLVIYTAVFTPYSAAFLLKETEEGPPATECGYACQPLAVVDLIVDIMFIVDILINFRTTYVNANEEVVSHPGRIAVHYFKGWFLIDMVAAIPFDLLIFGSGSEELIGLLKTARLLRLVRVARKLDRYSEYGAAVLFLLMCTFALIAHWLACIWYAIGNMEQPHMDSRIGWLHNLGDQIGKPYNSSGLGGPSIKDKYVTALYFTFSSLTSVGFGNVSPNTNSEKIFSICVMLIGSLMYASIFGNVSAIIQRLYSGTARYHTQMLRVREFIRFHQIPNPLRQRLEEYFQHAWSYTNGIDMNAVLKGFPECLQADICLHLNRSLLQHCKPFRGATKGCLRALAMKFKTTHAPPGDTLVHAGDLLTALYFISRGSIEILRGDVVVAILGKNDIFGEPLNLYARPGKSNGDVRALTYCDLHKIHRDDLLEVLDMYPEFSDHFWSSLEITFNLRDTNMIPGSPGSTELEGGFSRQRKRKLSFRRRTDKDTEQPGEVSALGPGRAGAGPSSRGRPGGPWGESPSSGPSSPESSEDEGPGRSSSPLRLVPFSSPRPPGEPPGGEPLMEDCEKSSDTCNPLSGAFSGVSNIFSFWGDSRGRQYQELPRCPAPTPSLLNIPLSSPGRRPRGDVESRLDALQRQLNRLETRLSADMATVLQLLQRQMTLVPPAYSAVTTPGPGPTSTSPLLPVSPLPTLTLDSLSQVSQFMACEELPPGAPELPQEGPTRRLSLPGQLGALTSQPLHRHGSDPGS
phosphoglycerate mutase (Leishmania major), sequence (Q4Q090 1-553): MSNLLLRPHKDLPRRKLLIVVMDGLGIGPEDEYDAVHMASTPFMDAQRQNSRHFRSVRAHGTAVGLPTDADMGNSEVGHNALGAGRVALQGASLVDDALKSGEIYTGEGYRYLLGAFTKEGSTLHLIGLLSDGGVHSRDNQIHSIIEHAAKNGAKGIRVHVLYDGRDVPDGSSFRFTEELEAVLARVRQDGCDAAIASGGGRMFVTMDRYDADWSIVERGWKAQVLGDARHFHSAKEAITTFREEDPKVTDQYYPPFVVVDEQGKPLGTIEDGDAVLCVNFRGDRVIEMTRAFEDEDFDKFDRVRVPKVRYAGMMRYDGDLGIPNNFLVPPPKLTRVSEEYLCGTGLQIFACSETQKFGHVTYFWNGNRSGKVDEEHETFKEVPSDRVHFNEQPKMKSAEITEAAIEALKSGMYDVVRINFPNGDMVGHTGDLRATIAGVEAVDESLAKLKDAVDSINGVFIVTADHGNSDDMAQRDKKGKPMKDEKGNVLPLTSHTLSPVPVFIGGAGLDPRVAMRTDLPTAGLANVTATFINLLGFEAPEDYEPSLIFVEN
Glucagon-like peptide 1 receptor (Homo sapiens), sequence (P43220 whole entry, looked up): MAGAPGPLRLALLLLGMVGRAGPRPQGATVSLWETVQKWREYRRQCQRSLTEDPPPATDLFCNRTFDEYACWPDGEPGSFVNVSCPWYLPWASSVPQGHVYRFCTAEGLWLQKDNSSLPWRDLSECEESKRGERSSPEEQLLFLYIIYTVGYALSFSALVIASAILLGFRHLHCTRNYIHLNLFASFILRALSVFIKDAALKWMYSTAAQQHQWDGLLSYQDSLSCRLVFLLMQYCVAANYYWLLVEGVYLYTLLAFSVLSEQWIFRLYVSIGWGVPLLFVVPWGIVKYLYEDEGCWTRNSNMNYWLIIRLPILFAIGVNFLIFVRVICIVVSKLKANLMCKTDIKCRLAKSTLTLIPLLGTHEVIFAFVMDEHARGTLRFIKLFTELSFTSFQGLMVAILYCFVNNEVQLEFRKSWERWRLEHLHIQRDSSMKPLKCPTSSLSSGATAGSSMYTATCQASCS
Arylsulfatase A (Homo sapiens), sequence (P15289 whole entry, looked up): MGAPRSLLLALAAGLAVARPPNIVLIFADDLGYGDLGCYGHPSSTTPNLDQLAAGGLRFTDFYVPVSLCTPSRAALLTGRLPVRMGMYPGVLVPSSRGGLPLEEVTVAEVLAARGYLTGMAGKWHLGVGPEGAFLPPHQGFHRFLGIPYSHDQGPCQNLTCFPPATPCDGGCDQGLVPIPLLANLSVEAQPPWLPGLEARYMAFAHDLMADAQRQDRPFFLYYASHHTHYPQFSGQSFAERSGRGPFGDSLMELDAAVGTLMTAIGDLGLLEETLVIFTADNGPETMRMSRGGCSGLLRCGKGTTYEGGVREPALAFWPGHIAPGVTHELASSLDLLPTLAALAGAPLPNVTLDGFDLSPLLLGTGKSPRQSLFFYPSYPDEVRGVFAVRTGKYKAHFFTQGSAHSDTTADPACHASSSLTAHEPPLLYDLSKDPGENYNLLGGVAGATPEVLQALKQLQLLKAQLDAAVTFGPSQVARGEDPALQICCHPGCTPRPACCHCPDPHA
Glutaminase kidney isoform, mitochondrial (Homo sapiens), sequence (O94925 whole entry, looked up, canonical isoform): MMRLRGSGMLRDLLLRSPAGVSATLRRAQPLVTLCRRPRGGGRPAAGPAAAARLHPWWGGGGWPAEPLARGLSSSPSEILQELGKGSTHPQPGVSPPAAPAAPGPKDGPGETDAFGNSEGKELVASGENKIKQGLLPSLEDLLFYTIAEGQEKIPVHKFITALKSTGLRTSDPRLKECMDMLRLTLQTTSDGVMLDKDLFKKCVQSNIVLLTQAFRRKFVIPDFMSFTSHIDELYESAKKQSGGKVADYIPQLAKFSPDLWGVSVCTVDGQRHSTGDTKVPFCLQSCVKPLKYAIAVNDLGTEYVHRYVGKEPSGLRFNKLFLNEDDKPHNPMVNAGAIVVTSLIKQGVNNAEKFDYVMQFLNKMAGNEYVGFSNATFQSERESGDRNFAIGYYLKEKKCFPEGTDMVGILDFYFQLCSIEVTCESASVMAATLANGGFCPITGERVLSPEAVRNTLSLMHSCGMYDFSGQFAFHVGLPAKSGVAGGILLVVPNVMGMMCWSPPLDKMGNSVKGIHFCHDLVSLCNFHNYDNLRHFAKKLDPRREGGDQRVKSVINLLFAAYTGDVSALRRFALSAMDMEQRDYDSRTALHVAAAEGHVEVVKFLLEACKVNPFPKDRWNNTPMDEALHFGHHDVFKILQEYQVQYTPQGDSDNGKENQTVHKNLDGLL
Thyrotropin-releasing hormone receptor (Homo sapiens), sequence (P34981 whole entry, looked up): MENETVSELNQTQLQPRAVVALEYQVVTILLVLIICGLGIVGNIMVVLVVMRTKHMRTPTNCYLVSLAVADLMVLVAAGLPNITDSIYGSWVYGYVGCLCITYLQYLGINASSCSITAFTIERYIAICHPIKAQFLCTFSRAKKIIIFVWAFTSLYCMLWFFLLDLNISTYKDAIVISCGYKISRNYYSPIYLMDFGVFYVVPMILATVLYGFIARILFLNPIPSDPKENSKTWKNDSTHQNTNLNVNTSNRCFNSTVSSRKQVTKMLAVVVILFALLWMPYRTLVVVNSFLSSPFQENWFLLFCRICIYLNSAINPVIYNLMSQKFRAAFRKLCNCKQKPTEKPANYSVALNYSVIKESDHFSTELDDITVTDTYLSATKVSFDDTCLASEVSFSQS

N#C/C(=C\c1ccc(O)c(O)c1)C(=O)Nc1ccccc1
active: Potency [15] 631 nM
inactive: outcome [1] | outcome [2] | outcome [3] | Potency [4] | Potency [5] | activation [6] 5.88% | outcome [7] | outcome [8] | outcome [9] | Potency [10] | outcome [11] | Potency [12] | Potency [13] | Potency [14] | outcome [16] | outcome [17] | outcome [18] | outcome [19] | Potency [20] | outcome [21]
-12%: viability change [7]
